Measured values from the supplement of paper PMC11738630.

System: Salmonella enterica serovar Typhimurium 14028s
Assay: approximate change in surviving CFU after surface colonization relative to water-only control (log10 CFU/mL change); higher = more surviving bacteria (less inhibition of surface colonization)
Conditions: not stated (Biolog proprietary concentration), surface: plastic 96-well plate, 20-24 h at 25 °C

Q: For C[C@H](O)[C@@H](N)C(=O)O [D-Threonine], which “approximate change in surviving CFU (log10)” value (from here on “approximate change … (log10)”) (Biolog plate: PM1, Biolog well: F4) is on record?
A: The value was 0.901.

Q: How did the “approximate change … (log10)” value (Biolog plate: PM1, Biolog well: G1) turn out when NCC(=O)N[C@@H](CCC(=O)O)C(=O)O [Glycyl-L-Glutamic Acid] was run?
A: The value was 1.22.

Q: For O=C(O)Cc1ccc(O)cc1 [p-Hydroxy Phenyl Acetic Acid], which “approximate change … (log10)” value (Biolog plate: PM1, Biolog well: H2) is on record?
A: Its value is -2.12.

Q: How did the “approximate change … (log10)” value (Biolog plate: PM1, Biolog well: H3) turn out when O=C(O)Cc1cccc(O)c1 [m-Hydroxy Phenyl Acetic Acid] was run?
A: Its value is -1.31.

Q: For O=C[C@H](O)[C@H](O)[C@@H](O)CO [L-Lyxose], which “approximate change … (log10)” value (Biolog plate: PM1, Biolog well: H6) is on record?
A: The value was -0.987.

Q: How did the “approximate change … (log10)” value (Biolog plate: PM1, Biolog well: H12) turn out when NCCO [2-Aminoethanol] was run?
A: Its value is 0.365.

Q: How did the “approximate change … (log10)” value (Biolog plate: PM2, Biolog well: B8) turn out when OC[C@H]1O[C@@H](Oc2ccc(O)cc2)[C@H](O)[C@@H](O)[C@@H]1O [Arbutin] was run?
A: The value was 1.29.

Q: Which “approximate change … (log10)” value (Biolog plate: PM2, Biolog well: C10) does the source give for CO[C@H]1O[C@H](CO)[C@@H](O)[C@H](O)[C@@H]1O [a-Methyl-D-Mannoside] here?
A: Its value is 0.0215.

Q: For O=C(CO)[C@@H](O)[C@@H](O)[C@H](O)CO [D-Tagatose], which “approximate change … (log10)” value (Biolog plate: PM2, Biolog well: D6) is on record?
A: The value was 0.859.

Q: C/C(=C/C(=O)O)C(=O)O [Citraconic Acid] was tested. Which “approximate change … (log10)” value (Biolog plate: PM2, Biolog well: E3) did it give?
A: Its value is 0.472.

Q: With O=C(O)[C@H](O)[C@@H](O)[C@H](O)[C@H](O)CO[C@H]1O[C@H](CO)[C@H](O)[C@H](O)[C@H]1O [Melibionic Acid] as the compound, how does the “approximate change … (log10)” value (Biolog plate: PM2, Biolog well: F3) read?
A: The value was 0.3.

Q: How did the “approximate change … (log10)” value (Biolog plate: PM2, Biolog well: F7) turn out when O=C1O[C@H](CO)[C@@H](O)[C@H]1O [D-Ribono-1,4-Lactone] was run?
A: Its value is 0.944.

Q: For O=C(O)CCCCCCCCC(=O)O [Sebacic Acid], which “approximate change … (log10)” value (Biolog plate: PM2, Biolog well: F8) is on record?
A: The value was 0.429.

Q: Which “approximate change … (log10)” value (Biolog plate: PM2, Biolog well: F10) does the source give for NC(=O)CCC(=O)O [Succinamic Acid] here?
A: The value was 0.73.

Q: For O=C(O)[C@@H](O)[C@H](O)C(=O)O [D-Tartaric Acid], which “approximate change … (log10)” value (Biolog plate: PM2, Biolog well: F11) is on record?
A: The value was 0.944.

Q: How did the “approximate change … (log10)” value (Biolog plate: PM2, Biolog well: F12) turn out when O=C(O)[C@H](O)[C@@H](O)C(=O)O [L-Tartaric Acid] was run?
A: The value was 0.687.

Q: How did the “approximate change … (log10)” value (Biolog plate: PM2, Biolog well: H5) turn out when C[N+](C)(C)CC(O)CC(=O)[O-] (racemic) [D,L-Carnitine] was run?
A: Its value is 0.365.

Q: Which “approximate change … (log10)” value (Biolog plate: PM2, Biolog well: H10) does the source give for CC(O)C(C)O (stereo not given) [2,3-Butanediol] here?
A: Its value is -0.708.

Q: Which “approximate change … (log10)” value (Biolog plate: PM3, Biolog well: A4) does the source give for O=[N+]([O-])O [Nitrate] here?
A: The value was 0.665.

Q: With N[C@@H](Cc1c[nH]c2ccccc12)C(=O)O [L-Tryptophan] as the compound, how does the “approximate change … (log10)” value (Biolog plate: PM3, Biolog well: B12) read?
A: Its value is -1.05.

Q: With CC(C)[C@@H](N)C(=O)O [D-Valine] as the compound, how does the “approximate change … (log10)” value (Biolog plate: PM3, Biolog well: C9) read?
A: Its value is -0.172.

Q: With NCCc1c[nH]cn1 [Histamine] as the compound, how does the “approximate change … (log10)” value (Biolog plate: PM3, Biolog well: E1) read?
A: The value was -0.987.

Q: Which “approximate change … (log10)” value (Biolog plate: PM3, Biolog well: F5) does the source give for Nc1cc[nH]c(=O)n1 [Cytosine] here?
A: Its value is 1.14.

Q: How did the “approximate change … (log10)” value (Biolog plate: PM3, Biolog well: G2) turn out when OC[C@H]1O[C@@H](n2cnc3c(O)nc(O)nc32)[C@H](O)[C@@H]1O [Xanthosine] was run?
A: The value was 0.751.

Q: How did the “approximate change … (log10)” value (Biolog plate: PM3, Biolog well: G3) turn out when Oc1nc(O)c2nc(O)[nH]c2n1 was run?
A: Its value is 1.14.

Q: For C[C@H](N)C(=O)N[C@@H](CC(=O)O)C(=O)O, which “approximate change … (log10)” value (Biolog plate: PM3, Biolog well: H1) is on record?
A: The value was 0.58.

Q: With C[C@H](N)C(=O)N[C@@H](CCC(=O)O)C(=O)O as the compound, how does the “approximate change … (log10)” value (Biolog plate: PM3, Biolog well: H3) read?
A: Its value is 0.451.

Q: Which “approximate change … (log10)” value (Biolog plate: PM1, Biolog well: A2) does the source give for O[C@@H]1[C@@H](O)[C@@H](O)CO[C@H]1O [L-Arabinose] here?
A: The value was 0.837.

Q: Which “approximate change … (log10)” value (Biolog plate: PM1, Biolog well: A4) does the source give for O=C(O)[C@@H](O)[C@@H](O)[C@H](O)[C@@H](O)C(=O)O [D-Saccharic Acid] here?
A: Its value is 0.708.

Q: With OC[C@@H](O)[C@H](O)[C@H](O)[C@@H](O)CO [Dulcitol] as the compound, how does the “approximate change … (log10)” value (Biolog plate: PM1, Biolog well: A12) read?
A: Its value is 1.03.

Q: With O=P(O)(O)OC[C@H](O)CO (racemic) [D,L-a-Glycerol-Phosphate] as the compound, how does the “approximate change … (log10)” value (Biolog plate: PM1, Biolog well: B7) read?
A: Its value is 1.31.

Q: How did the “approximate change … (log10)” value (Biolog plate: PM1, Biolog well: C7) turn out when O=C(CO)[C@@H](O)[C@H](O)[C@H](O)CO [D-Fructose] was run?
A: The value was 2.4.

Q: With O=P(O)(O)O[C@H]1O[C@H](CO)[C@@H](O)[C@H](O)[C@H]1O [D-Glucose-1-Phosphate] as the compound, how does the “approximate change … (log10)” value (Biolog plate: PM1, Biolog well: E3) read?
A: The value was 1.4.

Q: With O=C(O)CC(CC(=O)O)C(=O)O [Tricarballylic Acid] as the compound, how does the “approximate change … (log10)” value (Biolog plate: PM1, Biolog well: G2) read?
A: The value was 1.05.

Q: For COC(=O)CCC(=O)O [Mono Methyl Succinate], which “approximate change … (log10)” value (Biolog plate: PM1, Biolog well: G9) is on record?
A: Its value is -1.74.

Q: With OCC1(O)OC[C@@H](O)[C@@H](O)[C@H]1O (stereo partly drawn) [D-Psicose] as the compound, how does the “approximate change … (log10)” value (Biolog plate: PM1, Biolog well: H5) read?
A: The value was 1.35.

Q: How did the “approximate change … (log10)” value (Biolog plate: PM2, Biolog well: A6) turn out when OC[C@H]1OC(O[C@H]2[C@H](O)[C@@H](O)C(O[C@H]3[C@H](O)[C@@H](O)[C@@H](O)O[C@@H]3CO)O[C@@H]2CO)[C@H](O)[C@@H](O)[C@@H]1O (stereo not given in full) [Dextrin] was run?
A: The value was 0.665.

Q: OC1OC[C@@H](O)[C@@H](O)[C@@H]1O (stereo partly drawn) [D-Arabinose] was tested. Which “approximate change … (log10)” value (Biolog plate: PM2, Biolog well: B5) did it give?
A: The value was 0.408.

Q: Which “approximate change … (log10)” value (Biolog plate: PM2, Biolog well: B7) does the source give for OC[C@H](O)C(O)[C@@H](O)CO [L-Arabitol] here?
A: Its value is 1.12.

Q: OC[C@H]1O[C@@](CO)(O[C@H]2O[C@H](CO)[C@@H](O)[C@H](O)[C@H]2O)[C@@H](O[C@H]2O[C@H](CO)[C@@H](O)[C@H](O)[C@H]2O)[C@@H]1O [D-Melezitose] was tested. Which “approximate change … (log10)” value (Biolog plate: PM2, Biolog well: C4) did it give?
A: The value was 1.16.
